# The list is not random: actives were taken first. Their share in the collection is about 5.7%.
# RORg inh = ROR gamma (mouse) transcription inhibition; Drosophila S2 Gal4-RORgamma UAS-luciferase reporter, 20 h; Potency, µM (series often up to 53.6 µM), inactives show top-dose activity change, negative = inhibition, hits mostly inhibitors; 5.4% of 310,000 active; note: nearly all actives have a fitted effect of over 60% in size
#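 Luminescence from a UAS-regulated Photinus luciferase reporter in stably transfected Drosophila Schneider cells is measured; decreased signal marks ROR gamma inhibition. Fusion expression is induced by 700 uM copper sulfate for 20 hr.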
# VP16 counter = Gal4-VP16 reporter inhibition counter-screen; Drosophila S2 Gal4-VP16 UAS-luciferase, luminescence, 20 h; Potency, µM (highest dose often 53.6 µM), without a hit: at the highest dose activity, negative = inhibition, actives largely listed as inhibitors; 3.5% of 310,000 active; AID 2546;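 note: Gal4-VP16 expression switched on by copper sulfate through the metallothionein promoter; nearly all actives have a fitted effect of over 50% in size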
# NPSR antag = neuropeptide S receptor (human) antagonism, cAMP. CHO-NPSR cells, cAMP TR-FRET, antagonist mode. Potency, µM (series often up to 38.3 µM), inactives show at the highest dose activity change, negative = inhibition, hits mostly inhibitors. 1% of 220,000 active; note: nearly all actives have a fitted effect of over 50% in size
# B2AR arrestin = recruits beta-arrestin to the human beta2-adrenergic receptor. P07550. beta-arrestin recruitment to beta2AR, cell-based reporter. Potency, µM (titrated, usually from 46.1 µM), for the others: top-dose activation, actives largely listed as activators. 0.02% of 330,000 active. AID 492947;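 note: 0% = DMSO controls and full agonism = EC100 isoproterenol or metaproterenol; nearly all actives have a fitted effect of over 65% in size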
# Target sequence (P07550 whole entry, looked up): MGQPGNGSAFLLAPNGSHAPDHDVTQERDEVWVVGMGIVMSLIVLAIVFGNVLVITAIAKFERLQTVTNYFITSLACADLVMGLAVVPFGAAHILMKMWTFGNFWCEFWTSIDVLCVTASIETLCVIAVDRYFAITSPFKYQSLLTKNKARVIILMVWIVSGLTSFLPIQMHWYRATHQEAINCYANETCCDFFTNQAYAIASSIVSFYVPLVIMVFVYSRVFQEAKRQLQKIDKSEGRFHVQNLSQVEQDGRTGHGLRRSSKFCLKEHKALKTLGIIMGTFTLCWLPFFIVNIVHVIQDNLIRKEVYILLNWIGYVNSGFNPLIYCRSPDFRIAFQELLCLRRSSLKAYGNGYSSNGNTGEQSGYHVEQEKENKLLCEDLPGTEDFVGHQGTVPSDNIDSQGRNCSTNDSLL
# The depositor's hits bear a star; ? = inconclusive; nt = not tested or not shown; [ ] = remark or other dose. Calls come from the whole dose curve; as a rule, active = well fitted curve in the direction sought with a large enough effect; inconclusive = small, poorly fitted or top-dose-only effect, or another doubt; inactive = no such curve, though single readings can be large; an effect the other way counts as inactive or inconclusive. Unless noted, % is set by controls: 0 for no effect and ±100 for the full control effect; potency is the fitted concentration of half-maximal effect.
SMILES,RORg inh,VP16 counter,NPSR antag,B2AR arrestin
COc1ccccc1C(=O)NCCC(=O)NCC(c1ccccc1)N(C)C (stereo unspecified),11µM*,-10%,nt,0%
O=C(Cc1ccccc1)N/N=C/c1cc(Br)cc(Br)c1O,0.79µM*,1.6µM*,nt,-1%
CC(Oc1cccc(Cl)c1)C(=O)N(C)CC(=O)Nc1ccc(N2CCOCC2)cc1 (stereo unspecified),nt,nt,nt,0%
CC1CCCCN1S(=O)(=O)c1ccc(C(=O)Nc2nnc(C3=COCCO3)o2)cc1 (stereo unspecified),0.89µM*,1.3µM*,nt,-1%
Cc1ccn2c(NC(=O)c3ccccc3)c(-c3ccccc3)nc2c1,?,8%,nt,0%
Cc1cccc(C(=O)NC(=S)N2CCN(C(=S)NC(=O)c3cccc(C)c3)CC2)c1,0.79µM*,0.79µM*,-34%,-2%
C=CCNC(=S)NN(c1ccccc1)c1ccccc1,2µM*,6.3µM*,-24%,0%
CCc1ccc2c(c1)c1nc(C)sc1n2CC,10µM*,11µM*,4%[46.1 µM],0%
Cc1[nH]c(C)c(C(=O)/C=C/c2ccc([N+](=O)[O-])cc2)c1C,1.1µM*,?,nt,0%
O=C(c1ccc2c(=O)n(Cc3ccccc3Cl)c(=S)[nH]c2c1)N1CCCC1,11µM*,?,nt,0%
O=[N+]([O-])c1ccc(/C=N/n2c(-c3ccccc3)n[nH]c2=S)cc1,1.3µM*,10µM*,nt,-2%
CO[C@H]1COC(=O)[C@H](C)COC(=O)[C@H](C)NC(=O)C/C=C\[C@H]1C,11%[10 µM],-16%[10 µM],nt,nt
C=CCNC(=S)N/N=C/c1ccc(-c2ccc(Br)cc2)o1,0.35µM*,0.4µM*,-15%,0%
O=C(NCCc1ccc(Cl)cc1)C1CCN(C(=O)c2ccc(F)cc2)CC1,7%,6%,nt,0%
O=[N+]([O-])c1ccccc1/C=N/Nc1nc(N2CCCC2)nc(N2CCCC2)n1,13µM*,-6%,-21%,1%
Fc1ccc2nc(Nc3ccccc3)sc2c1,-40%,-7%,9%,0%
CCCC(=O)Nc1ccccc1NC(=O)CCC,0%,3%,-2%[46.1 µM],0%
COc1ccc(N2C(=O)/C(=C\c3ccco3)N=C2SCC(=O)NC(C)C)cc1Cl,?,?,-21%,1%
Cc1nnc(NC(=O)c2ccc(Br)cc2)s1,12%,-6%,-6%[46.1 µM],0%
COc1ccc(NC(=S)N/N=C/c2ccc(F)c(F)c2)cc1,3.2µM*,5µM*,-6%,?
CC(CNC(=O)c1cc(COc2ccc3ncccc3c2)on1)c1ccccc1 (stereo unspecified),?,10µM*,nt,0%
Cc1ccc(S(=O)(=O)N2CCN(S(=O)(=O)c3ccccc3Br)C2=O)cc1,nt,nt,nt,-1%
CCc1nnc(NC(=O)c2cc(S(=O)(=O)N(C)c3ccc(OC)cc3)ccc2Cl)s1,-19%,0%,nt,0%
CC(=O)c1cccc(NC(=O)c2cnn(-c3ccccc3)c2C)c1,3.5µM*,2.2µM*,nt,-1%
CC(C)=CCC/C(C)=C\COc1c2ccoc2cc2oc(=O)ccc12,32%,12%,nt,nt
SMILES,RORg inh,VP16 counter,NPSR antag,B2AR arrestin
Cc1ccc(C(=O)N/N=C\c2ccccc2[N+](=O)[O-])cn1,10µM*,?,1%,0%
Cc1cccc(CNc2ncnc3ccc(-c4ccccc4CN(C)C)cc23)c1,?,-2%,nt,nt
C=C(C)CNC(=S)N/N=C/c1ccc(N2CCOCC2)cc1,2µM*,5µM*,-12%,-1%
CC(C)CC(=O)NC(=S)Nc1ccc(N2CCCC2)c(Cl)c1,0.4µM*,2.8µM*,?,0%
COC(=O)[C@@]1(Cc2ccc(OC)cc2)[C@H]2c3cc(C(=O)N(C)C)n(C)c3C[C@H]2CN1C(=O)c1ccccc1,1%,-8%,nt,nt
CCc1nnc(NC(=O)CN2C(=O)/C(=C/c3cc(OC)c(OC)c(OC)c3)SC2=S)s1,16µM*,?,-7%,0%
COc1ccc(-n2c(COc3ccc(C)cc3)n[nH]c2=S)cc1,5.6µM*,7.1µM*,nt,0%
CC(=O)Oc1ccc(C(=O)Nc2ccc(S(=O)(=O)N3CCOCC3)cc2)cc1,21%,-2%,nt,0%
COC(=O)c1cccc(C(=O)N2CCCC(Nc3ccc(C)c(C)c3)C2)c1 (stereo unspecified),8%,3%,nt,0%
COC(=O)c1ccc2c(=O)n(CCCN3CCOCC3)c(=S)[nH]c2c1,?,?,-6%[46.1 µM],0%
Cn1c(CS(=O)Cc2c(Cl)cccc2Cl)nnc1SCc1c(Cl)cccc1Cl (stereo unspecified),36%,5%,-8%[46.1 µM],0%
O=c1c2ccccc2oc2ccccc12,-35%,-1%,nt,nt
CCN(CC)CCN(C(=O)CCS(=O)(=O)c1ccccc1)c1nc2cc(C)cc(C)c2s1,20µM*,-29%,nt,0%
OC(c1ccc(Cl)cc1)c1nccc2ccccc12 (stereo unspecified),-9%[1.91 µM],?,nt,0%
COc1ccc(C(=O)NC(=S)NNC(=O)COc2ccccc2)cc1,7.1µM*,?,5%,0%
CC(=O)c1c(NC(=O)c2ccccc2)[nH]c(-c2ccccc2)nc1=S,3.2µM*,8.9µM*,-36%,0%
C[C@@H](C(=O)O)c1ccc(C(=O)c2ccccc2)s1,13%[2.98 µM],-3%[17 µM],nt,nt
O=C(N/N=C1/C[C@@H](O)[C@@H](O)[C@@H]2[C@@H]3C(=O)N(Cc4ccc5c(c4)OCO5)C(=O)[C@H]3CC[C@H]12)OCc1ccccc1,2%[10 µM],2%[10 µM],nt,nt
COc1ccc(/C=C2/SC(=S)N(CCCC(=O)N3CCN(C)CC3)C2=O)cc1,1.4µM*,2.5µM*,nt,-1%
O=C(/C=C/c1cccc(O)c1)c1cccnc1,8.9µM*,?,5%,0%
COc1ccc(Cc2nnc(N/N=C/c3ccc(O)cc3)[nH]c2=O)cc1OC,2.2µM*,4µM*,-9%[46.1 µM],0%
CC1=C(C(=O)OCc2ccccc2)C(c2ccccc2Cl)NC(=O)N1CCCC(=O)O (stereo unspecified),-19%,-5%,nt,0%
COC(=O)c1ccc(COc2ccc(/C=N/NC(N)=S)cc2)o1,11µM*,?,12%,-1%
C=CCOC(=O)/C=C/C(=O)NC(N)=O,20µM*,?,14%,-1%
Cc1cccc(OCCCCc2c(C)n[nH]c2C)c1C,14µM*,?,-10%[46.1 µM],0%
SMILES,RORg inh,VP16 counter,NPSR antag,B2AR arrestin
COc1cc(/C=N/n2c(C3CCCCC3)n[nH]c2=S)cc(OC)c1O,-31%,-4%,nt,0%
CC1=C(\C=C/C(C)=C/C=C\C(C)=C\C(=O)O)C(C)(C)CCC1,?,-7%,nt,nt
CCCn1c(=O)c(C(=O)NNC(=O)c2ccccc2[N+](=O)[O-])c(O)c2ccccc21,?,?,nt,0%
c1ccc(-c2nc(-n3ccnc3)nc(-n3ccnc3)n2)cc1,?,5%,?,0%
CCN(CC)CCCn1c(=S)[nH]c2ncccc2c1=O,-7%,-3%,-4%[46.1 µM],0%
COc1ccc(C)cc1-n1nnnc1SC/C(O)=C(\C#N)c1nc2ccccc2[nH]1,13µM*,?,-4%[46.1 µM],0%
O=C(Nc1cccc(S(=O)(=O)N2CCCCCC2)c1)C1CC(=O)N(c2ccc3c(c2)OCCO3)C1 (stereo unspecified),nt,nt,nt,0%
N#CCC(=N)N1CCN(c2ccc(Cl)cc2)CC1,19%,-2%,-7%[46.1 µM],0%
COCc1cc(O)c(O)c(O)c1-c1c(COC)cc(O)c(O)c1O,-40%,-19%,nt,nt
Cc1ccc(NC(=O)Nc2cccc([N+](=O)[O-])c2)cc1F,?,?,-20%[46.1 µM],0%
O=C(O)c1ccc(N2C(=O)/C(=C\c3ccccc3)N=C2c2ccccc2)cc1,?,-15%,6.3µM*,0%
